This is part of a sample that, as a whole, favours compounds with a hit. Of some 79,000 tested, about 15% had one in any assay. Cut-off read from the data, not from the text of the source: active = growth inhibition above about 70%; inactive = the rest.
Key:
[1] = NCI Yeast Anticancer Drug Screen. Data for the rad50 strain (AID 155);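 note: 0% = growth of vehicle-only cultures of the same strain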; conditions: S. cerevisiae rad50 strain growth inhibition; at 50.0 µM; active compounds read high
Procedure, shortened: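 Vehicle-treated cultures provide the reference for the growth inhibition reported for compound-exposed, repair-deficient yeast.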

[2] = NCI Yeast Anticancer Drug Screen. Data for the mec2-1 strain (AID 157); conditions: S. cerevisiae mec2-1 strain, at 50.0 µM, active compounds read high
Procedure, shortened: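 Readout is yeast growth inhibition, normalised to vehicle-treated controls, in the mec2-1 strain exposed to compound.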

[3] = NCI Yeast Anticancer Drug Screen. Data for the sgs1 mgt1 strain (AID 161);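 note: 0% = growth of cultures given vehicle only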; conditions: S. cerevisiae sgs1 mgt1 strain, at 50.0 µM, active compounds read high
Procedure, shortened: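 This yeast growth screen uses a strain with defined DNA-repair lesions; compound-treated growth is compared with vehicle-treated growth.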

[4] = NCI Yeast Anticancer Drug Screen. Data for the cln2 rad14 strain (AID 165);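 note: 0% = growth equal to vehicle treated cultures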; conditions: S. cerevisiae cln2 rad14 strain, at 50.0 µM, active compounds read high
Procedure, shortened: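 Relative to vehicle controls, growth inhibition of compound-treated cln2 rad14 yeast was recorded.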

[5] = NCI Yeast Anticancer Drug Screen. Data for the bub3 strain (AID 167); conditions: S. cerevisiae bub3 mutant strain, at 50.0 µM, active compounds read high
Procedure, shortened: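 Mutant yeast screening strain plus compound; vehicle-treated cultures serve as the 0% inhibition reference.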

[6] = NCI Yeast Anticancer Drug Screen. Data for the mlh1 rad18 strain (AID 175); conditions: S. cerevisiae mlh1 rad18 strain growth inhibition; at 50.0 µM; active compounds read high
Procedure, shortened: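 Test agents were incubated with a yeast strain of defined genotype (DNA damage repair defect). Inhibition of growth was derived by comparison with vehicle-exposed cultures.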

Measured: growth inhibition

CCCCCCCCCCCn1cnc2c(=S)nc[nH]c21
inactive: [1] 0.25% | [2] 5.3% | [3] -17.1% | [4] 20.7% | [5] -21.2% | [6] -21.2%

CCC(C)(C)c1ccccc1
inactive: [1] 13.2% | [2] 6% | [3] 20% | [4] 10.9% | [5] 8.95% | [6] 15.3%

COC(=N)CCCl
inactive: [1] -1.3% | [2] -3.95% | [3] 10.8% | [4] 7.2% | [5] -4.55% | [6] 1.5%

CSc1nc2c(N)ncnc2n1C
inactive: [1] 11.4% | [2] 1.4% | [3] 9.55% | [4] 27.7% | [5] 8.15% | [6] 36.8%

O=C(O)C1CCCCN1C(=O)c1ccccc1 (stereo not given)
inactive: [1] -26.6% | [2] -8.4% | [3] -12.2% | [4] -0.05% | [5] -21.2% | [6] -15.5%

CC1CCOC(c2ccc(C(C)C)cc2)O1 (stereo not given)
inactive: [1] 8.4% | [2] -2.4% | [3] 2.9% | [4] -9.9% | [5] 9.45% | [6] -0.15%

CS(=O)(=O)c1nc(Cl)c2[nH]c(Cl)nc2n1
inactive: [1] 16.9% | [2] -19.5% | [3] 5.35% | [4] -11.3% | [5] 12.2% | [6] 22%

CC(C)(CC(O)C#N)/[N+]([O-])=[N+](\[O-])C(C)(C)CC(O)C#N (stereo not given)
inactive: [1] 3.75% | [2] 5.15% | [3] 34.1% | [4] -4.15% | [5] 13.2% | [6] -27.8%

CCOC(=O)C1(C)CCCc2sc(N)c(C#N)c21 (stereo not given)
inactive: [1] -42.4% | [2] -7.55% | [3] -11.1% | [4] -6.45% | [5] -14.2% | [6] 5.45%

CCOC(Nc1ccccc1[N+](=O)[O-])C(=O)c1ccccc1 (stereo not given)
inactive: [1] 21.4% | [2] 8.05% | [3] 1.35% | [4] 28.7% | [5] 24.4% | [6] 12.7%

O=C1NCC/C1=C\c1ccc(Cl)c(Cl)c1
inactive: [1] 9.4% | [2] -12.4% | [3] -10.3% | [4] -17.6% | [5] -7.7% | [6] -13.5%

O=C(Nc1ccccc1)Nc1ccc(-c2ccccc2)cc1
inactive: [1] 13.7% | [2] 14.1% | [3] 13.1% | [4] 5.7% | [5] 37.6% | [6] 3.5%

COC(=O)CC(NC(=O)C(Cc1cncn1C(=O)OCc1ccccc1)NC(=O)OCc1ccccc1)C(=O)O (stereo not given)
inactive: [1] 10.2% | [2] 3.25% | [3] 0.45% | [4] 6.8% | [5] 0.05% | [6] -4.55%

O=C(O)C1CC=CCC1C(=O)O (stereo not given)
inactive: [1] 8.5% | [2] -7.45% | [3] -12.4% | [4] -45.9% | [5] 1.4% | [6] 9.95%

CCOc1ccccc1NC(=O)C1=C(C)NC(C)=C(C(=O)Nc2ccccc2OCC)C1c1ccc2c(c1)OCO2
inactive: [1] 9.5% | [2] 44.5% | [3] 41.3% | [4] 23.2% | [5] 43.1% | [6] 39.9%

Cc1c(N=Nc2cccc(Cl)c2Cl)c(-c2ccccc2)nn1C(=S)S
inactive: [1] 53.8% | [2] 42.6% | [3] 55.9% | [4] 35.6% | [5] 24.6% | [6] 28.2%

COc1ccc(CCNC(=O)C(=O)c2c[nH]c3ccccc23)cc1OC
inactive: [1] 12.6% | [2] 18.8% | [3] 22.4% | [4] 14.3% | [5] 9.55% | [6] 25.2%

O=C(NC(=O)c1ccc([N+](=O)[O-])cc1)Nc1ccccc1
inactive: [1] 10.3% | [2] -4.35% | [3] -1.4% | [4] -25.4% | [5] -14.8% | [6] 5%

O=C1C(Br)=C(Oc2ccccc2)C(=O)C(Br)=C1Oc1ccccc1
inactive: [1] 7.85% | [2] 11.4% | [3] 13.6% | [4] 1.05% | [5] 10.8% | [6] -8.45%

Cc1cc(S(=O)(=O)Nc2n[nH]c(Nc3ccccc3)n2)c(S)cc1Cl
inactive: [1] -3.5% | [2] 9% | [3] -13.8% | [4] 9.6% | [5] 12.9% | [6] 19.6%

Oc1ccccc1C=NCCN(CCN=Cc1ccccc1O)c1ccccc1
inactive: [1] 21.1% | [2] 7.1% | [3] 26.1% | [4] 12.8% | [5] 8.9% | [6] 32.5%

O=C(O)CC(c1ccccc1)C(CC(=O)O)c1ccccc1.[NH-]C1CCCCC1[NH-].[Pt+2] (stereo not given)
inactive: [1] 37.2% | [2] 7.8% | [3] -49.9% | [4] -5.55% | [5] -36.9% | [6] -5.6%

CN1CN=C(Sc2ccc(Cl)cc2[N+](=O)[O-])NC1
inactive: [1] -22.2% | [2] -35.9% | [3] -22.1% | [4] -5% | [5] -6.9% | [6] -11.7%

O=[N+]([O-])c1cccc2cnccc12
inactive: [1] -7.25% | [2] 22.4% | [3] 3.9% | [4] -21.1% | [5] 5.5% | [6] 17.6%

COc1cc2c(cc1OC)CN1CCc3ccccc3CC1C2 (stereo not given)
inactive: [1] 15.3% | [2] -73.3% | [3] -16.8% | [4] -5.1% | [5] -33.5% | [6] -33.7%

OCC(F)(F)C(F)(F)C(F)(F)C(F)(F)C(F)(F)C(F)(F)C(F)(F)C(F)F
inactive: [1] 23.9% | [2] -11.2% | [3] -30.8% | [4] -11.5% | [5] 5.15% | [6] 8.6%

CC(C)OP(=O)(OC(C)C)/C(F)=N/Nc1ccc([N+](=O)[O-])cc1
inactive: [1] 36% | [2] 11.3% | [3] 23.1% | [4] -3.85% | [5] -6.15% | [6] 6.25%

CCCCNC(=O)C1C(=O)N(CCCC)C(=O)/C1=N\N (stereo not given)
inactive: [1] -1.45% | [2] 26.4% | [3] 8.5% | [4] 56.3% | [5] 0.35% | [6] 12.8%

C[Si](C)(C)CSCCO
inactive: [1] -13.7% | [2] -6.45% | [3] -20.8% | [4] -16.1% | [5] -14.7% | [6] -1.6%

O=C1C2=C(Nc3cc(Cl)ccc3N2)OC1c1ccc(C2OC3=C(Nc4ccc(Cl)cc4N3)C2=O)cc1 (stereo not given)
inactive: [1] -20.1% | [2] 11.2% | [3] -7.05% | [4] -33.5% | [5] -7.3% | [6] 17.8%

O=C(O)C1CC(O)c2ccccc2C1c1ccccc1 (stereo not given)
inactive: [1] -2.65% | [2] -1.15% | [3] -11.4% | [4] 22.6% | [5] 5.1% | [6] -17.3%

COCCCCCC(=O)OC
inactive: [1] 5.05% | [2] 17.1% | [3] 6.4% | [4] 4.5% | [5] -7% | [6] 0.5%

c1ccc(COC2NCCN2Cc2ccccc2)cc1 (stereo not given)
inactive: [1] -29.6% | [2] -20.5% | [3] -10.7% | [4] 6.8% | [5] -55.5% | [6] -7.85%

COC(=O)C1N=CSCC1(C)O (stereo not given)
inactive: [1] -4.8% | [2] 15.3% | [3] -25.9% | [4] 12.5% | [5] -2.45% | [6] -16.4%

CC(=O)OCC1OC(n2c(S)c(C#N)c(-c3ccccc3)c(C#N)c2=O)C(OC(C)=O)C(OC(C)=O)C1OC(C)=O (stereo not given)
inactive: [1] 22.1% | [2] 8.45% | [3] -17.3% | [4] -7.4% | [5] -21.2% | [6] -37.1%

COc1cc2ccc3c4cc5c(cc4cnc3c2cc1OC)OCO5
inactive: [1] -0.65% | [2] -3.45% | [3] -15.7% | [4] -25.9% | [5] -1.1% | [6] -16.7%

CCc1[nH]nc(-c2n[nH]c(CC)c2C)c1C
inactive: [1] -66.8% | [2] -24.9% | [3] -20.1% | [4] -26.4% | [5] -13.7% | [6] -9.3%

CC(C)(C)C(Br)CC(N)=O (stereo not given)
inactive: [1] 22.1% | [2] 1.55% | [3] 2% | [4] 4.3% | [5] -6.95% | [6] -6.85%

CC(=O)c1cccc(NC(=O)OC2CCCC(C)C2)c1 (stereo not given)
inactive: [1] 29.8% | [2] 60.7% | [3] 59.6% | [4] 19.4% | [5] 54% | [6] 43.1%

CC1(CCC(=O)c2ccc3c(c2)OCO3)OCCO1
inactive: [1] 31.8% | [2] 8.95% | [3] 23.4% | [4] 14% | [5] 24.6% | [6] 26.9%

— PubChem BioAssay (NCI)
